Experimental data: PubChem BioAssay (Tox21)
Inconclusive results are not listed. Activity calls are given as the source filed them. Unless noted, calls come from the whole dose curve; as a rule, active = well fitted curve in the direction sought with a large enough effect in the repeat runs; inconclusive = weak or mixed curves; inactive = no such curve, though single readings can be large; an effect the other way counts as inactive or inconclusive.

Tests used:
[1] = qHTS assay to identify small molecule agonists of the estrogen receptor alpha (ER-alpha) signaling pathway in the presence of an antagonist - cell viability counter screen (AID 1259386);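 note: series mostly up to about 92 µM; cells exposed to compounds for 22 h at 37 °C before the viability read; nearly all actives have a fitted effect of over 30% in size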
Method in brief: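 VM7Luc4E2, stripped-serum pre-culture 5 d; 24hr plating; +ICI-182,780 10.0nM final; cpds 15 conc, 22hr, 37C/5% CO2; CellTiter-Fluor added at 21hr, fluorescence 1hr later.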

[2] = target: Progesterone receptor (Homo sapiens) (UniProt P06401); assay: qHTS assay to identify small molecule agonists of the progesterone receptor (PR) signaling pathway (AID 1346784; calls by dose curve; note: nearly all actives have a fitted effect of over 30% in size)
Method in brief: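 Fluorescence from LiveBLAzer B/G FRET substrate cleavage (2 hr, RT) reported PR activation in PR-UAS-bla HEK 293T cells treated 16 hr at 37C/5% CO2 with compounds; medium contained 2% charcoal-stripped FBS.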

[3] = target: Progesterone receptor (Homo sapiens) (UniProt P06401); assay: qHTS assay to identify small molecule antagonists of the progesterone receptor (PR) signaling pathway (AID 1346795; active = well fitted inhibition curve with a large enough effect in the signal ratio in the repeat runs, not every such curve was filed as active; the % refers to the signal ratio)
Method in brief: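 Fluorescence intensity measured 2 hr after adding beta-lactamase FRET substrate to PR-UAS-bla HEK293T cells that had been co-treated 16 hr with compound and 1 nM R5020 (final concentration) in 2% charcoal-stripped FBS.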

[4] = qHTS assay to identify small molecule antagonists of the progesterone receptor (PR) signaling pathway - cell viability counter screen (AID 1346798); note: nearly all actives have a fitted effect of over 50% in size; note: potency is the fitted concentration of half-maximal effect; for activity change, negative = cytotoxicity: series mostly up to about 92 µM
Method in brief: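 CellTiter-Glo luminescence; PR-UAS-bla HEK293T, 3,000 cells/well; compound + R5020, 16 hr, 37C/5% CO2; 30 min RT before read.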

[5] = qHTS assay to identify small molecule agonists of the progesterone receptor (PR) signaling pathway - cell viability counter screen (AID 1346799; calls by dose curve; note: nearly all actives have a fitted effect of over 45% in size)
Method in brief: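 In parallel with the beta-lactamase readout, cytotoxicity toward PR-UAS-bla HEK293T cells was measured by CellTiter-Glo luminescence following 16 hr compound incubation in 2% charcoal-stripped FBS medium.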

[6] = qHTS assay to identify small molecule antagonists of the TGF-beta/Smad signaling pathway - cell viability counter screen (AID 1346824); note: nearly all actives have a fitted effect of over 50% in size
Method in brief: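 SBE-bla HEK 293T cells, incubated overnight, then compound plus 0.25 ng/mL TGF-beta1 (stock added) for 5 hr at 37 C. Viability was read in the same wells by CellTiter-Glo luminescence after 30 min at room temperature.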

[7] = qHTS assay to identify small molecule agonists of the TGF-beta/Smad signaling pathway - cell viability counter screen (AID 1346829); note: top concentration of the series differs between compounds; nearly all actives have a fitted effect of over 45% in size
Method in brief: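 HEK 293T SBE-bla line, 5 hr compound exposure at 37 C, multiplexed CellTiter-Glo viability read by luminescence.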

[8] = qHTS assay to identify small molecule agonists of the TGF-beta/Smad signaling pathway (AID 1346859; active = well fitted activation curve with a large enough effect in the signal ratio in the repeat runs, not every such curve was filed as active; the % refers to the signal ratio; note: series mostly up to about 77 µM)
Method in brief: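 After overnight seeding, SBE-bla HEK 293T cells are dosed with compounds in DMSO and kept 5 hr at 37 C, 5% CO2. LiveBLAzer-type FRET substrate is then applied for 2 hr at room temperature.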

[9] = target: Thyrotropin-releasing hormone receptor (Homo sapiens) (UniProt P34981); assay: qHTS assay to identify small molecule antagonists of the thyrotropin-releasing hormone receptor (TRHR) signaling pathway (AID 1346877; active = well fitted inhibition curve with a large enough effect in the repeat runs, not every such curve was filed as active; note: series mostly up to about 51 µM)
Method in brief: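 Intracellular calcium fluorescence, read kinetically every second over 3 min, reports TRH-evoked signalling in HEK293 cells carrying TRHR. Test compounds were added 5 min ahead of a 1 nM TRH challenge.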

[10] = Human pregnane X receptor (PXR) small molecule agonists, qHTS cell viability counter screen (AID 1346977); note: nearly all actives have a fitted effect of over 50% in size
Method in brief: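 Viability counter screen: CellTiter-Fluor signal in PXR-Luc HepG2 cells, 24hr compound exposure, 37C, 5% CO2.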

[11] = Caspase-3/7 induction in HepG2 cells by small molecules, qHTS assay (AID 1346978); note: nearly all actives have a fitted effect of over 15% in size
Method in brief: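 Wild-type HepG2 cells, 2,000/well, settled 5 hr at 37 C and 5% CO2, then compound-treated for 17 hr; caspase-3/7 activity read by luminescent Caspase-Glo 3/7 after 30 min at room temperature.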

[12] = Caspase-3/7 induction in CHO-K1 cells by small molecules, qHTS cell viability counter screen (AID 1346979); note: nearly all actives have a fitted effect of over 35% in size
Method in brief: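 Viability readout by fluorescence (CellTiter-Fluor) on wild-type CHO-K1 cells exposed for 16hr at 37C and 5% CO2 to compounds delivered in DMSO; reagent incubated 1hr before reading.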

[13] = Caspase-3/7 induction in CHO-K1 cells by small molecules, qHTS assay (AID 1346980); note: nearly all actives have a fitted effect of over 15% in size
Method in brief: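 Wild-type CHO-K1 cells exposed to compounds for 17hr at 37 C, 5% CO2. Caspase-3/7 activity then measured by Caspase-Glo 3/7 luminescence after 30min at room temperature.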

[14] = Caspase-3/7 induction in HepG2 cells by small molecules, qHTS cell viability counter screen (AID 1346981); note: series mostly up to about 92 µM; nearly all actives have a fitted effect of over 30% in size
Method in brief: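 HepG2, WT, 2,000 cells/well; 5 hr pre-incubation 37 C/5% CO2; compound pin-transferred from DMSO; 16 hr exposure; CellTiter-Fluor, 1 hr; fluorescence read.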

[15] = target: Cytochrome P450 2D6 (Homo sapiens) (UniProt P10635); assay: Cytochrome P450 Family 2 Subfamily D Member 6 (CYP2D6) small molecule antagonists: luciferase reporter qHTS assay (AID 1671196); note: nearly all actives have a fitted effect of over 50% in size; note: potency is the fitted concentration of half-maximal effect; for activity change, negative = inhibition: series mostly up to about 120 µM
Method in brief: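 Read-out is luminescence from luciferin formed by CYP2D6 turnover of a proluciferin substrate, recorded as relative luminescence units. Reactions ran 1 h at room temperature after NADPH regeneration solution was added.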

[16] = target: Thyrotropin-releasing hormone receptor (Homo sapiens) (UniProt P34981); assay: qHTS assay to identify small molecule agonists of the thyrotropin-releasing hormone receptor (TRHR) signaling pathway (AID 1346891; calls by dose curve;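 note: HEK293 cells expressing TRHR with calcium dye readout; series mostly up to about 58 µM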)
Method in brief: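 Compounds were tested as agonists at 15 concentrations, in triplicate, on TRHR-Hek293 cells; calcium-sensitive dye fluorescence was recorded for 3 min following addition.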

[17] = target: Nuclear receptor subfamily 1 group I member 2 (Rattus norvegicus) (UniProt Q9R1A7); assay: Rat pregnane X receptor (rPXR) activation by small molecules, qHTS assay (AID 1346983); conditions: rPXR luciferase reporter cells, One-Glo luminescence, 24 h; max activation: stronger effect = higher value; note: nearly all actives have a fitted effect of over 20% in size
Method in brief: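 Cell-based rPXR activation assay: rPXR cells, 2,000 per well, rested 5hr at 37 C, then exposed to compounds in DMSO for 24 hr at 37 C. Luciferase activity read by One-Glo luminescence after 30 min at room temperature.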

[18] = target: Nuclear receptor subfamily 1 group I member 2 (Homo sapiens) (UniProt O75469); assay: CYP3A4 induction through human pregnane X receptor (PXR) by small molecules, qHTS assay (AID 1346984); note: nearly all actives have a fitted effect of over 40% in size
Method in brief: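 Luminescence readout: luciferase signal after One-Glo (30 min, room temperature), following 3 h at 37C with 3uM final Luciferin-IPA P450 substrate. Cells were DPX-2 (HepG2, PXR/CYP3A4-luc co-transfected) dosed for 24 h.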

[19] = target: Nuclear receptor subfamily 1 group I member 2 (Homo sapiens) (UniProt O75469); assay: Human pregnane X receptor (PXR) activation by small molecules, qHTS assay (AID 1346985); note: nearly all actives have a fitted effect of over 40% in size
Method in brief: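 DPX-2 cells (HepG2 co-transfected with a PXR response element and a CYP3A4-promoter luciferase construct) were seeded at 2,000 per well, rested 5 hr at 37C, then exposed to DMSO-dissolved compounds for 24 hr. Activation was read as luciferase luminescence.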

[20] = target: Nuclear receptor subfamily 1 group I member 2 (Homo sapiens) (UniProt O75469); assay: Human pregnane X receptor (PXR) small molecule agonists, qHTS assay (AID 1346982); note: nearly all actives have a fitted effect of over 35% in size; note: potency is the fitted concentration of half-maximal effect
Method in brief: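 Luciferase signal from ONE-Glo (30 min, room temperature) measured activation of hPXR-driven CYP3A4 reporter expression in PXR-Luc HepG2 cells treated with compounds for 24 hr at 37 C.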
% is set by controls: 0 for no effect and ±100 for the full control effect.

Nuclear receptor subfamily 1 group I member 2 (Rattus norvegicus), sequence (Q9R1A7 whole entry, looked up): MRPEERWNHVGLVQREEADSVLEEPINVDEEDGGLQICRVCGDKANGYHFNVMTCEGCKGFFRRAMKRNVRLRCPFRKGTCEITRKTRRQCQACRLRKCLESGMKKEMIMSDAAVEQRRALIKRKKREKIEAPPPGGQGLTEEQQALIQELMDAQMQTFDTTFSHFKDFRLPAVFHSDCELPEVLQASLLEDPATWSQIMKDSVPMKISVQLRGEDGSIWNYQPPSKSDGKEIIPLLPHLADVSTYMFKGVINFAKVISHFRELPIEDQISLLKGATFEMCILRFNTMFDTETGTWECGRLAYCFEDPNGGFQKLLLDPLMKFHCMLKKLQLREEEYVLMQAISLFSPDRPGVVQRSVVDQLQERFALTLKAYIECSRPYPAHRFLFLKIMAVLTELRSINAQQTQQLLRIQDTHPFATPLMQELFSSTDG
Nuclear receptor subfamily 1 group I member 2 (Homo sapiens), sequence (O75469 whole entry, looked up): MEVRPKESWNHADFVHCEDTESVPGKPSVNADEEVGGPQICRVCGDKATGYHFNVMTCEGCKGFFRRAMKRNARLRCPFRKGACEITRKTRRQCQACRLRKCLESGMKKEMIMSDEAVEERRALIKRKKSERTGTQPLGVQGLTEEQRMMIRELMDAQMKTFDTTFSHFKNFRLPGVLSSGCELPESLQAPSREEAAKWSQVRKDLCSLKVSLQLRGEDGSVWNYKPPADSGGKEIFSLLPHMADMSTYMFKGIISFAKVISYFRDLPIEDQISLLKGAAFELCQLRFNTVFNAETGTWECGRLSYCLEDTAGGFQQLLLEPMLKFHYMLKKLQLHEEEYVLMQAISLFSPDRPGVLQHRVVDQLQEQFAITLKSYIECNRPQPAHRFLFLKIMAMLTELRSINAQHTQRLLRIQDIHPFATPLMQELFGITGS
Progesterone receptor (Homo sapiens), sequence (P06401 whole entry, looked up): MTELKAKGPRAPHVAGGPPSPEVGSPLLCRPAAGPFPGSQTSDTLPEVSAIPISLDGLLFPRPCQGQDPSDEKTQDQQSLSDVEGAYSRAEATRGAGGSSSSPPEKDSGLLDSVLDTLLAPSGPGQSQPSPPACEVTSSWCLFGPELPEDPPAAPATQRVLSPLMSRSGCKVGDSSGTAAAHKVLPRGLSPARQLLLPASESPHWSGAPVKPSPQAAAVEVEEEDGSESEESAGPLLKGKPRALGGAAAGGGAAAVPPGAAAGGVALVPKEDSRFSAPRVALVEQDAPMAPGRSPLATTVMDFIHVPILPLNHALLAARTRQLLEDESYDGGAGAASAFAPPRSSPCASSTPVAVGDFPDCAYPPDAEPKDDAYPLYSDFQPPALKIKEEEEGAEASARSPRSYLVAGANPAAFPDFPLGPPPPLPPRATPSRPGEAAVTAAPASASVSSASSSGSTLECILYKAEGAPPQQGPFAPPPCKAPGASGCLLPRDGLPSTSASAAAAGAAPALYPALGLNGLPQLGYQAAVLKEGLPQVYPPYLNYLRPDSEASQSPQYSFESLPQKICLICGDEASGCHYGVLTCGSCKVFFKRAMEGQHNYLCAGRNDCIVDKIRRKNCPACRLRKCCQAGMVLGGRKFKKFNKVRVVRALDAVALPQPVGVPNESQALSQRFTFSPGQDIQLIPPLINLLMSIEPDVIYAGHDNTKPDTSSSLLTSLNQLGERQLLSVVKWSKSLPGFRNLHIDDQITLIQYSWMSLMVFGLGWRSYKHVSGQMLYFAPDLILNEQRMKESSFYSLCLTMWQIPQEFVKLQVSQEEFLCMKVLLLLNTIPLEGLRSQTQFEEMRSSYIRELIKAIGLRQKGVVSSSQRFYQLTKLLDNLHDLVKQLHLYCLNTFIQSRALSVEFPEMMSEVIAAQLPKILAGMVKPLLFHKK
Cytochrome P450 2D6 (Homo sapiens), sequence (P10635 whole entry, looked up): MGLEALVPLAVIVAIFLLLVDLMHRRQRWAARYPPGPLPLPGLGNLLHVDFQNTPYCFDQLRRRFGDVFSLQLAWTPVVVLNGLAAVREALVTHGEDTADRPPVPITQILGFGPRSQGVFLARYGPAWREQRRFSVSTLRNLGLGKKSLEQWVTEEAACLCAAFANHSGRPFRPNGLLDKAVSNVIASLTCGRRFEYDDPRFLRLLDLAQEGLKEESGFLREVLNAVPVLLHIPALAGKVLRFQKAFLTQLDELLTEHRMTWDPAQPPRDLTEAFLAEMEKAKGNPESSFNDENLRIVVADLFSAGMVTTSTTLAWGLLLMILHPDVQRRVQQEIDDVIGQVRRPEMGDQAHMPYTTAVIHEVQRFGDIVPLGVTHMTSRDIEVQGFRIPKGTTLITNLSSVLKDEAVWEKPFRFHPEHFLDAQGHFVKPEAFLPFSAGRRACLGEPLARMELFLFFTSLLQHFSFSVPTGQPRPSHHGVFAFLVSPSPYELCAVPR
Thyrotropin-releasing hormone receptor (Homo sapiens), sequence (P34981 whole entry, looked up): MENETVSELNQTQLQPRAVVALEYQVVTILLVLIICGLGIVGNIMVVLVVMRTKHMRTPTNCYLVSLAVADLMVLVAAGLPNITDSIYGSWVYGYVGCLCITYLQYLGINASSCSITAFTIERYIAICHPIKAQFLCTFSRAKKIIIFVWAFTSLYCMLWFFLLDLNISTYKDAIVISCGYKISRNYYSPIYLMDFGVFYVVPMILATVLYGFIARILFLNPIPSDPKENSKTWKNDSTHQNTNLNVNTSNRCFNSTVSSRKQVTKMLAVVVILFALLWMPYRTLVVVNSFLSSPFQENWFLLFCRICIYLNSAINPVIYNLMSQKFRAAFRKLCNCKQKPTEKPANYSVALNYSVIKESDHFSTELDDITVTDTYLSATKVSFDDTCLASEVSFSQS

C=CC[N+]1([C@H]2C[C@H]3[C@@H]4CC[C@H]5C[C@H](OC(C)=O)[C@@H](N6CCCCC6)C[C@]5(C)[C@H]4CC[C@]3(C)[C@H]2OC(=O)CC)CCCCC1
inactive: Potency [1] | outcome [2] | Potency [3] | Potency [4] | Potency [5] | Potency [6] | Potency [7] | outcome [8] | outcome [9] | Potency [10] | outcome [11] | Potency [12] | Potency [13] | Potency [14]
active: Potency [15] 11 µM

Cc1ccc(C(=O)C(C)CN2CCCCC2)cc1 (stereo unspecified)
active: Potency [15] 0.977 µM
inactive: Potency [1] | outcome [2] | Potency [3] | Potency [4] | Potency [5] | Potency [6] | Potency [7] | outcome [8] | outcome [9] | Potency [16] | Potency [10] | outcome [11] | Potency [12] | Potency [13] | Potency [14] | max activation [17] -1.62% | Potency [18] | Potency [19]

CC(CN)CCCN (stereo unspecified)
active: Potency [20] 24.3 µM | Potency [15] 22.4 µM
inactive: Potency [1] | outcome [2] | Potency [3] | Potency [4] | Potency [5] | Potency [6] | Potency [7] | outcome [8] | outcome [9] | Potency [10] | outcome [11] | Potency [13] | Potency [14]

CCCC(=O)OCC
inactive: Potency [1] | outcome [2] | Potency [3] | Potency [4] | Potency [5] | Potency [6] | Potency [7] | outcome [8] | outcome [9] | Potency [16] | Potency [10] | outcome [11] | Potency [13] | Potency [14] | Potency [20] | Potency [15]

Cc1cccc(C(C)(C)C)c1O
inactive: Potency [1] | outcome [2] | Potency [3] | Potency [4] | Potency [5] | Potency [6] | Potency [7] | outcome [8] | outcome [9] | Potency [16] | Potency [10] | Potency [12] | Potency [13] | Potency [14] | Potency [15]

N[C@H]1C(O)O[C@H](CO)[C@H](O)[C@@H]1O (stereo partly specified)
inactive: Potency [1] | outcome [2] | Potency [3] | Potency [4] | Potency [5] | Potency [6] | Potency [7] | outcome [8] | outcome [9] | Potency [16] | Potency [10] | outcome [11] | Potency [12] | Potency [13] | Potency [14] | Potency [15]

O=CNc1ccccc1
inactive: Potency [1] | outcome [2] | Potency [3] | Potency [4] | Potency [5] | Potency [6] | Potency [7] | outcome [8] | outcome [9] | outcome [11] | Potency [12] | Potency [13] | Potency [14] | Potency [15]

CCN(CCO)CCCC(C)Nc1ccnc2cc(Cl)ccc12 (stereo unspecified)
inactive: activity change, negative = cytotoxicity [1] -3.53% [at 8.39 µM] | activation [2] -0.495% [at 8.39 µM] | activity change, negative = inhibition [3] 1.96% [at 8.39 µM] | activity change, negative = cytotoxicity [4] -13% [at 8.39 µM] | activity change, negative = cytotoxicity [5] -10.8% [at 8.39 µM] | viability change, negative = cytotoxic [6] -17% [at 6.97 µM] | activity change, negative = cytotoxicity [7] 2.66% [at 6.97 µM] | activation [8] -1.21% [at 6.97 µM] | activity, negative = inhibition [9] 0.0536% [at 4.65 µM] | activity change, negative = cytotoxicity [10] 4.23% [at 8.39 µM] | caspase activation [11] 0.0326% [at 8.39 µM] | activity change, negative = cytotoxicity [12] 0.797% [at 8.39 µM] | caspase-3/7 activation [13] -0.893% [at 8.39 µM] | activity change, negative = cytotoxicity [14] 3.29% [at 8.39 µM] | max activation [17] -3.7%

Cc1c(Cn2ccnc2)c2ccccc2n1CCC(=O)O
inactive: Potency [1] | outcome [2] | Potency [3] | Potency [4] | Potency [5] | Potency [6] | Potency [7] | outcome [8] | Potency [10] | outcome [11] | Potency [13] | Potency [14] | Potency [20] | max activation [17] -1.57% | Potency [18] | Potency [19]

C1CCC2OC2C1 (stereo unspecified)
inactive: Potency [1] | outcome [2] | Potency [3] | Potency [4] | Potency [6] | Potency [7] | outcome [8] | outcome [9] | Potency [16] | Potency [10] | outcome [11] | Potency [13] | Potency [14] | Potency [20] | Potency [15]

CCOC(=O)C1=NN(c2ccccc2)C(=O)C1
inactive: Potency [1] | outcome [2] | Potency [3] | Potency [4] | Potency [6] | Potency [7] | outcome [8] | outcome [9] | Potency [10] | outcome [11] | Potency [12] | Potency [14] | Potency [15]

Cn1c(=O)c2c(ncn2CC(O)CO)n(C)c1=O (stereo unspecified)
inactive: Potency [1] | outcome [2] | Potency [3] | Potency [4] | Potency [6] | Potency [7] | outcome [8] | outcome [9] | Potency [16] | Potency [10] | outcome [11] | Potency [13] | Potency [14] | Potency [20] | max activation [17] -1.09% | Potency [18] | Potency [19] | Potency [15]

Cc1cccc(Oc2ccccc2)c1
inactive: Potency [1] | outcome [2] | Potency [3] | Potency [6] | Potency [7] | outcome [8] | outcome [9] | Potency [16] | Potency [10] | outcome [11] | Potency [12] | Potency [14] | Potency [20]
active: Potency [4] 21.1 µM | Potency [15] 34.7 µM

CCOC(=O)CC(=O)c1cc(F)c(Cl)nc1Cl
inactive: Potency [1] | outcome [2] | Potency [3] | Potency [4] | Potency [6] | Potency [7] | outcome [8] | Potency [10] | outcome [11] | Potency [12] | Potency [13] | Potency [14] | Potency [20] | Potency [15]

CCCCCC(CO)CCC (stereo unspecified)
inactive: Potency [1] | outcome [2] | Potency [3] | Potency [4] | Potency [5] | Potency [6] | outcome [8] | outcome [9] | Potency [10] | outcome [11] | Potency [12] | Potency [13] | Potency [14] | Potency [20] | Potency [15]

C1=Cc2ccccc2C1
inactive: Potency [1] | outcome [2] | Potency [3] | Potency [4] | Potency [6] | Potency [7] | outcome [8] | outcome [9] | Potency [16] | Potency [10] | outcome [11] | Potency [12] | Potency [13] | Potency [14] | Potency [20]
